Screening data deposited in PubChem by National Center for Advancing Translational Sciences (NCATS).
DT40 TDP1 CPT = DT40-hTDP1 cell growth loss with CPT. chicken DT40 Tdp1-/-;hTDP1 cells + 20 nM CPT, ATP luminescence, 48 h. Potency, µM (series often up to 46.2 µM), usual class: inhibitors. hit rate 12% among 420,000; note: nearly all actives have a fitted effect of over 55% in size
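Chicken DT40 Tdp1-/- cells complemented with human TDP1, 400 cells/well, exposed to compounds plus 20 nM camptothecin for at least 48 h at 37 C; viability read as ATP content by CellTiter-Glo luminescence.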
SW480 rerep = induces DNA re-replication in SW480 colon adenocarcinoma cells; SW480 DNA re-replication, Hoechst DNA content imaging, 48 h; hit rate 1.8% among 340,000; Potency, µM (top dose mostly 46.1 µM), hits mostly activators; note: nearly all actives have a fitted effect of over 55% in size
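Treated cells incubate 48 hr (37 C, 5% CO2), are stained 40 min with Hoechst, and nuclear fluorescence is enumerated; a rise in nuclei with high DNA signal marks re-replication.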
IL1B secr inh = inhibitors of inflammasome signaling (IL-1 beta secretion); THP-1 LPS/ATP IL-1B secretion, AlphaLISA, 16 h; stronger effect = lower value; activity change, % at 57.5 µM; hit rate 4.7% among 360,000; in the data active = activity change below about -50%; inconclusive = mostly about -30% to -49%
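Secreted IL-1B measured by AlphaLISA bead assay after 16 h compound exposure of THP-1 cells; compounds (final up to 57.5 uM) added 1 h before LPS (250 ng/mL) and ATP (1.25 mM) stimulation; lower signal means less secretion.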
TDP1 cell noCPT = qHTS for Inhibitors of human tyrosyl-DNA phosphodiesterase 1 (TDP1): qHTS in cells in absence of CPT; DT40 Tdp1-/- hTDP1 cells, no CPT, ATP luminescence, 48 h; Potency, µM (series often up to 46.2 µM), most hits filed as inhibitors; hit rate 15% among 420,000; note: nearly all actives have a fitted effect of over 55% in size
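Growth kinetics read by CellTiter-Glo luminescence after ≥48 hr at 37 °C. Cells: DT40 Tdp1-/- stably carrying human TDP1, 400 per well, compound exposure in the absence of CPT (DMSO vehicle).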
Chronic BCR inh = inhibitors of chronic active B-cell receptor signaling; ABC-DLBCL IkBa-CBG/CBR reporter, luminescence ratio, 4 h; AID 493014; Potency, µM (series often up to 46.1 µM), usual class: inhibitors; hit rate 0.05% among 340,000; active = well fitted inhibition curve with a large enough effect in the signal ratio, with a control signal flat, not every such curve was filed as active; inconclusive = small, poorly fitted or top-dose-only effect, or effect the other way, or a change in a side signal; the % refers to the signal ratio
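TMD8 human ABC-DLBCL cells with doxycycline-inducible IκBα–green luciferase fusion and unfused red luciferase, in 0.5% FBS medium; compounds up to 46 uM, 4 h at 37C. Green/red luminescence ratio, filter-overlap corrected, fitted to concentration-response curves.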
MCF10A rerep = induces DNA re-replication in MCF 10a normal breast cells. hit rate 2.9% among 350,000. Potency, µM (highest dose often 46.1 µM), actives largely listed as activators. MCF 10A DNA re-replication, Hoechst nuclear intensity, 48 h. AID 624296; note: nearly all actives have a fitted effect of over 50% in size
Each line names hits and unclear results; the compound was inactive in the other large screens; ! = not active in a repeat. The list is not random: actives were taken first. Their share in the collection is about 19%. Unless noted, calls come from the whole dose curve; as a rule, active = well fitted curve in the direction sought with a large enough effect; inconclusive = small, poorly fitted or top-dose-only effect, or another doubt; inactive = no such curve, though single readings can be large; an effect the other way counts as inactive or inconclusive.

COc1ccccc1N1CCN(C(=O)C(C)N(c2ccc(C)c(C)c2)S(C)(=O)=O)CC1 (configuration not stated)	DT40 TDP1 CPT 15µM, TDP1 cell noCPT inconclusive
N#Cc1cc(C(=O)c2cc(Br)ccc2O)cn(C2CCCCC2)c1=O	DT40 TDP1 CPT 12.6µM, SW480 rerep inconclusive, IL1B secr inh -80.5, TDP1 cell noCPT 20µM
Clc1ccc(Nc2nc(NCc3ccco3)nc3nccnc23)cc1	none (no result: SW480 rerep, IL1B secr inh, Chronic BCR inh, MCF10A rerep)
COc1cc(-c2cc(C(=O)Nc3ccc(S(N)(=O)=O)cc3)c3ccccc3n2)cc(OC)c1OC	DT40 TDP1 CPT 4.1µM, IL1B secr inh inconclusive, TDP1 cell noCPT 3.7µM, MCF10A rerep inconclusive
O=C(NCCCc1ccccc1)c1cccc(NC(=O)C2CCCCC2)c1	TDP1 cell noCPT inconclusive (no result: Chronic BCR inh)
COc1cc(C2=NOC(C(=O)NCc3cccnc3)C2)cc(OC)c1OC (configuration not stated)	DT40 TDP1 CPT inconclusive, SW480 rerep inconclusive, TDP1 cell noCPT inconclusive
CC(=O)c1c(C)[nH]c(C(=O)CN(C)CC(=O)Nc2ccccc2Cl)c1C	DT40 TDP1 CPT inconclusive, TDP1 cell noCPT 20.6µM, MCF10A rerep inconclusive
COc1ccc(-c2noc(=O)n2Cc2ccccc2Cl)cc1	none
CC(=O)c1ccc(N2CCN(c3ccc4cc(S(=O)(=O)N5CCC(C)CC5)ccc4n3)CC2)cc1	DT40 TDP1 CPT inconclusive, TDP1 cell noCPT 7.3µM!, MCF10A rerep inconclusive
Cc1nc(CN2C(=O)C3(CCC3)ON=C2c2cccc(Cl)c2)cs1	DT40 TDP1 CPT inconclusive, TDP1 cell noCPT inconclusive (no result: SW480 rerep, Chronic BCR inh, MCF10A rerep)
CCC1(C)CC2(CCCN(CCC(O)(c3ccccc3)c3ccccc3)C2)CCO1 (configuration not stated)	DT40 TDP1 CPT inconclusive, IL1B secr inh inconclusive, TDP1 cell noCPT 15µM
Cc1ccc(-n2ncc3c2CCCC3NC(=O)c2ccccc2N2CCOCC2)cc1C (configuration not stated)	DT40 TDP1 CPT 16µM, TDP1 cell noCPT inconclusive
CCC(=O)Nc1nc2c(OC)ccc(OC)c2s1	Chronic BCR inh inconclusive
COc1ccc(CNC(=S)NCc2ccc(F)cc2)cc1	Chronic BCR inh inconclusive
OC1COC(c2ccccc2)OC1C(O)C1OC(c2ccccc2)OCC1O (configuration not stated)	none (no result: Chronic BCR inh)
C[C@H]1Oc2ccccc2C(=O)C1C(=O)c1ccccc1 (some centres not stated)	none (no result: Chronic BCR inh)
CCCCN1C(=O)C(C(=O)OCc2ccccc2)CC2=C1CCCC2=O (configuration not stated)	SW480 rerep inconclusive, MCF10A rerep inconclusive (no result: Chronic BCR inh)
CCOc1ccc(N(CC(=O)NC2CCCC2)C(=O)CSc2nnc(COc3ccccc3)o2)cc1	DT40 TDP1 CPT 20.6µM, IL1B secr inh -55.1, TDP1 cell noCPT 20.6µM
COCCCNC(=O)c1sc2ncccc2c1-n1cccc1	none (no result: SW480 rerep, IL1B secr inh, Chronic BCR inh, MCF10A rerep)
CC1=C([N+](=O)[O-])C(c2ccc(Cl)cc2)NC(=O)N1 (configuration not stated)	none
CC(C(=O)O)N1CCCCC1 (configuration not stated)	none
Cc1csc2nc3cc(C(N)=O)ccc3c(=O)n12	none
CC1CCC(C(=O)NC(C(=O)OCC(=O)c2ccc(Br)cc2)C(C)C)CC1 (configuration not stated)	DT40 TDP1 CPT inconclusive, TDP1 cell noCPT 20.6µM (no result: SW480 rerep, IL1B secr inh, Chronic BCR inh, MCF10A rerep)
CN1CCN(c2cc(-c3ccoc3)ncn2)CC1	none (no result: SW480 rerep, IL1B secr inh, Chronic BCR inh, MCF10A rerep)
